Each structure is given as a SMILES string. Values joined by “and” are separate entries in the source; they are usually repeats but may differ in a detail not shown here. Equal entries are not always repeated. Inconclusive results are not listed. A call without a number means that no potency is given here. Some compounds were tested as several samples or in several runs, with calls that do not always agree. Active and inactive are the calls of the source. The call rests on the fitted dose curve; in most records, active means well fitted curve in the direction sought with a large enough effect; inconclusive means small, poorly fitted or top-dose-only effect, or another doubt; inactive means no such curve, though single readings can be large; an effect the other way counts as inactive or inconclusive. Non-standard residues stand in square brackets, D forms with d. Residues, ends and D or L forms follow the SMILES beside them. *: point of attachment. Sta = CC(C)C[C@H](N)[C@@H](O)CC(=O)O; Isovaleryl = CC(C)CC(=O)*
Potency means the concentration at half of the fitted maximal effect.

The nature of the first test: P-glycoprotein substrates identified in KB-8-5-11 adenocarcinoma cell line, qHTS therapeutic library screen (AID 1346987). Further: nearly all actives have a fitted effect of over 65% in size. The settings on record: KB-8-5-11 (P-gp overexpressing) viability, CellTiter-Glo, 72 h; series mostly up to 44.5 µM. The method, boiled down:
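Steps: plate 500 KB-8-5-11 cells/well in DMEM + 10% FCS (colchicine removed); pin compounds in dose-response; incubate 72 h, 37 degree C, 5% CO2; add CellTiter-Glo, 5 min; read luminescence.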
For orientation: In qHTS, concentration-response curves come from the screen itself.
`O=C(CS(=O)Cc1ccco1)NCC=CCOc1cc(CN2CCCCC2)ccn1` (stereo not drawn): the Potency result was “inactive”.
With `CCC(C)(Oc1ccc(C2(c3ccc(OC(C)(CC)C(=O)O)cc3)CCCCC2)cc1)C(=O)O` (stereo not drawn), the Potency entry was “inactive”.
Same read-out and setting: with `NC(=O)Cc1cccc(C(=O)c2ccccc2)c1N` the entry was “inactive”; with `CC(C)[N+]1(C)[C@@H]2CC[C@H]1CC(OC(=O)C(CO)c1ccccc1)C2` (stereo partly drawn), “inactive”; with `O=C(O)c1cn(-c2ccc(F)cc2)c2cc(N3CCNCC3)c(F)cc2c1=O`, “inactive”.
On the same count and under the same terms, for `Cc1cc2c(s1)Nc1ccccc1N=C2N1CCN(C)CC1` the value was “inactive”; for `COc1cc2c(N3CCN(C(=O)Nc4ccc(OC(C)C)cc4)CC3)ncnc2cc1OCCCN1CCCCC1`, “inactive”; for `CCCc1cc(=O)[nH]c(=S)[nH]1`, “inactive”.
Same read-out and setting: with `CC(C)[C@H](N)C(=O)OCCOCn1cnc2c(=O)[nH]c(N)nc21` the entry was “inactive”; with `CN(C)C(=O)COC(=O)Cc1ccc(OC(=O)c2ccc(N=C(N)N)cc2)cc1`, “inactive”.
`COc1ccc(C2(C#N)CCC(C(=O)O)CC2)cc1OC1CCCC1` (stereo not drawn): the Potency result was “inactive”.
On the same count and under the same terms, with `O=C(OC1C[C@H]2CC[C@@H](C1)[N+]21CCCC1)C(O)(c1ccccc1)c1ccccc1` (stereo partly drawn) the entry was “inactive”.
The same measure, in the same setting: for `S=c1nc[nH]c2nc[nH]c12` the value was 2.59 µM (active) and 2.64 µM (active).
For the molecule `CCOC(=O)c1c(C)n(C)c2ccc(O)cc12`, the Potency entry was “inactive”.
Regarding `O=C(NC(Cc1cc(=O)[nH]c2ccccc12)C(=O)O)c1ccc(Cl)cc1` (stereo not drawn), the Potency result was “inactive”.
Regarding `COc1cc(OC)c(C(=O)CCCN2CCCC2)c(OC)c1`, the Potency entry was “inactive”.
For `CCCS(=O)c1ccc2nc(NC(=O)OC)[nH]c2c1` (stereo not drawn), the Potency was 20.9 µM (active) and 13 µM (active).
Still for that read-out and setting: with `N[C@@H](Cc1cc(I)c(Oc2cc(I)c(O)c(I)c2)c(I)c1)C(=O)O` the entry was “inactive”; with `N=C(N=C(N)N)N1CCOCC1`, “inactive”; with `N=C(N)c1ccc2cc(OC(=O)c3ccc(N=C(N)N)cc3)ccc2c1`, “inactive”.
On the same count and under the same terms, for `Cc1ccc(Nc2nccc(N(C)c3ccc4c(C)n(C)nc4c3)n2)cc1S(N)(=O)=O` the value was “inactive”.
The same measure, in the same setting: for `Cc1ccc(S(=O)(=O)NC(=O)NN2CC3CCCC3C2)cc1` (stereo not drawn) the value was “inactive”.
As to `CN(C)c1ccc2nc3ccc(=[N+](C)C)cc-3sc2c1`, the Potency is 3.32 µM (active) and 6.51 µM (active).
As for `COC1=C(OC)C(=O)C(CCCCCCCCCCO)=C(C)C1=O`, the Potency entry is “inactive”.
Still for that read-out and setting: with `Cn1c(NCCN(CCO)CCCc2ccc([N+](=O)[O-])cc2)cc(=O)n(C)c1=O` the entry was “inactive”.
Still for that read-out and setting: for `CC(C)CC(=O)N[C@H](C(=O)N[C@H](C(=O)N[C@@H](CC(C)C)[C@@H](O)CC(=O)N[C@@H](C)C(=O)N[C@@H](CC(C)C)[C@@H](O)CC(=O)O)C(C)C)C(C)C` (Isovaleryl-VV[Sta]A[Sta]-OH) the value was “inactive”.
Take `CC(C)c1nc(CN(C)C(=O)N[C@H](C(=O)N[C@@H](Cc2ccccc2)C[C@H](O)[C@H](Cc2ccccc2)NC(=O)OCc2cncs2)C(C)C)cs1`: the Potency result was “inactive”.
On the same count and under the same terms, for `COC(=O)C1=C(C)NC(C)=C(C(=O)OC(C)C)C1c1cccc2nonc12` (stereo not drawn) the value was “inactive”; for `O=C(NCCO[N+](=O)[O-])c1cccnc1`, “inactive”.
`CCN(CC)CCOc1ccc(Cc2ccccc2)cc1`: the Potency result was “inactive”.
Take `CC(C)c1ccc2oc3nc(N)c(C(=O)O)cc3c(=O)c2c1`: the Potency result was “inactive”.
As to `Nc1ccc(S(N)(=O)=O)cc1`, the Potency entry is “inactive”.
As for `CS(=O)(=O)OCCCCOS(C)(=O)=O`, the Potency entry was “inactive”.
Consider `CC(S)C(=O)NCC(=O)O` (stereo not drawn), for which the Potency entry was “inactive”.
Same read-out and setting: with `Cc1cc(C2CCCCC2)n(O)c(=O)c1` the figure was 5.8 µM (active); with `CC(=O)Nc1ccc(O)cc1`, “inactive”.
For `Clc1ccc(C(Cn2ccnc2)OCc2ccsc2Cl)c(Cl)c1` (stereo not drawn), the Potency is 18.4 µM (active).
The same measure, in the same setting: with `CCCCCCCCCCCCCCCCCCCCCCO` the entry was “inactive”; with `Cc1ncc([N+](=O)[O-])n1CC(C)O` (stereo not drawn), “inactive”.

A further test is described as follows: NS1 protein of Zika virus - qHTS assay to identify small molecule inhibitors in human HEK 293 cells (AID 1347053). Further: nearly all actives have a fitted effect of over 55% in size. The conditions noted are these: HEK293 ZIKV MR766 infection, NS1 TR-FRET, 24 h; series mostly up to 46.1 µM. Put shortly:
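HEK 293 cells pretreated with compound for 1 h, then infected with ZIKV MR766 (MOI 0.5) for 24 h at 37 C. NS1 detected by TR-FRET with two anti-NS1 antibodies; normalized to uninfected (0%) and infected (100%) wells.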
Take `O=C(CS(=O)Cc1ccco1)NCC=CCOc1cc(CN2CCCCC2)ccn1` (stereo not drawn): the Potency entry was “inactive”.
On the same count and under the same terms, for `CCC(C)(Oc1ccc(C2(c3ccc(OC(C)(CC)C(=O)O)cc3)CCCCC2)cc1)C(=O)O` (stereo not drawn) the value was “inactive”.
The same measure, in the same setting: with `NC(=O)Cc1cccc(C(=O)c2ccccc2)c1N` the entry was “inactive”; with `CC(C)[N+]1(C)[C@@H]2CC[C@H]1CC(OC(=O)C(CO)c1ccccc1)C2` (stereo partly drawn), “inactive”.
On the same count and under the same terms, with `O=C(O)c1cn(-c2ccc(F)cc2)c2cc(N3CCNCC3)c(F)cc2c1=O` the entry was “inactive”; with `Cc1cc2c(s1)Nc1ccccc1N=C2N1CCN(C)CC1`, “inactive”.
On to `COc1cc2c(N3CCN(C(=O)Nc4ccc(OC(C)C)cc4)CC3)ncnc2cc1OCCCN1CCCCC1`, for which the Potency result was “inactive”.
With `CCCc1cc(=O)[nH]c(=S)[nH]1`, the Potency result is “inactive”.
Still for that read-out and setting: for `CC(C)[C@H](N)C(=O)OCCOCn1cnc2c(=O)[nH]c(N)nc21` the value was “inactive”; for `CN(C)C(=O)COC(=O)Cc1ccc(OC(=O)c2ccc(N=C(N)N)cc2)cc1`, “inactive”.
With `COc1ccc(C2(C#N)CCC(C(=O)O)CC2)cc1OC1CCCC1` (stereo not drawn), the Potency entry is “inactive”.
Regarding `O=C(OC1C[C@H]2CC[C@@H](C1)[N+]21CCCC1)C(O)(c1ccccc1)c1ccccc1` (stereo partly drawn), the Potency entry was “inactive”.
On the same count and under the same terms, for `S=c1nc[nH]c2nc[nH]c12` the value was 14.8 µM (active).
The same measure, in the same setting: for `CCOC(=O)c1c(C)n(C)c2ccc(O)cc12` the value was “inactive”; for `O=C(NC(Cc1cc(=O)[nH]c2ccccc12)C(=O)O)c1ccc(Cl)cc1` (stereo not drawn), “inactive”; for `COc1cc(OC)c(C(=O)CCCN2CCCC2)c(OC)c1`, “inactive”.
On the same count and under the same terms, for `CCCS(=O)c1ccc2nc(NC(=O)OC)[nH]c2c1` (stereo not drawn) the value was “inactive”; for `N[C@@H](Cc1cc(I)c(Oc2cc(I)c(O)c(I)c2)c(I)c1)C(=O)O`, “inactive”; for `N=C(N=C(N)N)N1CCOCC1`, “inactive”.
Consider `N=C(N)c1ccc2cc(OC(=O)c3ccc(N=C(N)N)cc3)ccc2c1`, for which the Potency result is “inactive”.
Same read-out and setting: with `Cc1ccc(Nc2nccc(N(C)c3ccc4c(C)n(C)nc4c3)n2)cc1S(N)(=O)=O` the entry was “inactive”; with `Cc1ccc(S(=O)(=O)NC(=O)NN2CC3CCCC3C2)cc1` (stereo not drawn), “inactive”.
Same read-out and setting: for `CN(C)c1ccc2nc3ccc(=[N+](C)C)cc-3sc2c1` the value was “inactive”.
For the molecule `COC1=C(OC)C(=O)C(CCCCCCCCCCO)=C(C)C1=O`, the Potency result is “inactive”.
Turning to `Cn1c(NCCN(CCO)CCCc2ccc([N+](=O)[O-])cc2)cc(=O)n(C)c1=O`, the Potency entry is “inactive”.
Consider `CC(C)CC(=O)N[C@H](C(=O)N[C@H](C(=O)N[C@@H](CC(C)C)[C@@H](O)CC(=O)N[C@@H](C)C(=O)N[C@@H](CC(C)C)[C@@H](O)CC(=O)O)C(C)C)C(C)C` (Isovaleryl-VV[Sta]A[Sta]-OH), for which the Potency result was “inactive”.
The same measure, in the same setting: with `CC(C)c1nc(CN(C)C(=O)N[C@H](C(=O)N[C@@H](Cc2ccccc2)C[C@H](O)[C@H](Cc2ccccc2)NC(=O)OCc2cncs2)C(C)C)cs1` the entry was “inactive”; with `COC(=O)C1=C(C)NC(C)=C(C(=O)OC(C)C)C1c1cccc2nonc12` (stereo not drawn), “inactive”; with `O=C(NCCO[N+](=O)[O-])c1cccnc1`, “inactive”.
For `CCN(CC)CCOc1ccc(Cc2ccccc2)cc1`, the Potency entry is “inactive”.
On to `CC(C)c1ccc2oc3nc(N)c(C(=O)O)cc3c(=O)c2c1`, for which the Potency result is “inactive”.
Still for that read-out and setting: for `Nc1ccc(S(N)(=O)=O)cc1` the value was “inactive”; for `CS(=O)(=O)OCCCCOS(C)(=O)=O`, “inactive”.
Regarding `CC(S)C(=O)NCC(=O)O` (stereo not drawn), the Potency result is “inactive”.
Same read-out and setting: with `Cc1cc(C2CCCCC2)n(O)c(=O)c1` the entry was “inactive and 6.62 µM (active)”; with `CC(=O)Nc1ccc(O)cc1`, “inactive”; with `Clc1ccc(C(Cn2ccnc2)OCc2ccsc2Cl)c(Cl)c1` (stereo not drawn), “inactive”.
On the same count and under the same terms, for `CCCCCCCCCCCCCCCCCCCCCCO` the value was “inactive”; for `Cc1ncc([N+](=O)[O-])n1CC(C)O` (stereo not drawn), “inactive”.

For the origin of these results see PubChem BioAssay (NCATS).
